# Results filed as inconclusive are left out. Values without a mark were called inactive. Calls of active or inactive are those of the source. Calls come from the whole dose curve; as a rule, active = well fitted cell-killing curve with a large enough effect in the repeat runs; inconclusive = weak or mixed curves, or effect the other way; inactive = no such curve, though single readings can be large or run the other way.
# Test: qHTS assay for identifying genotoxic compounds that show differential cytotoxicity against isogenic chicken DT40 cell lines with known DNA damage response pathways - wild type cell line (AID 743012); note: nearly all actives have a fitted effect of over 60% in size
# Details: DT40 wild type chicken cells viability, CellTiter-Glo, 40 h; series mostly up to 68.4 µM; activity change, negative = cytotoxicity: at the top concentration
# Outline: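 First, wild type DT40 cells were plated at 300 per well and equilibrated about 0.5 h at 37 C/5% CO2. Next, compounds in DMSO were added and exposure lasted 40 h. Finally, CellTiter-Glo was added for 30 min at room temperature and luminescence recorded.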
# % is set by controls: 0 for no effect and ±100 for the full control effect; potency is the fitted concentration of half-maximal effect.
Compound,Potency,"activity change, negative = cytotoxicity"
CC(C)NC[C@@H](O)COc1cccc2ccccc12,26.6 µM (active),–
CCCCCCCCCCCCCCCCOP(=O)([O-])OCC[N+](C)(C)C,–,2.47%
OCCN(CCO)CCN(CCO)CCO,–,-7.43%
CC(C)NCC(O)COc1ccc(CCOCC2CC2)cc1 (configuration not stated),29.8 µM (active),–
c1ccc(CN(CC2=NCCN2)c2ccccc2)cc1,29.8 µM (active),–
CCOc1ccc2nc(N)sc2c1,–,-19.2%
O=CCCc1ccccc1,–,-0.259%

# Test: qHTS assay for identifying genotoxic compounds that show differential cytotoxicity against isogenic chicken DT40 cell lines with known DNA damage response pathways - Rev3 mutant cell line (AID 743014); note: nearly all actives have a fitted effect of over 55% in size
# Details: chicken DT40 Rev3-/- viability, CellTiter-Glo, 40 h; series mostly up to 68.4 µM; activity, negative = cytotoxicity: at the top concentration
Compound,Potency,"activity, negative = cytotoxicity"
CCCCNC(=S)NCCCC,34.4 µM (active),–
NC(=O)Cc1cccc(C(=O)c2ccccc2)c1N,–,-13.3%
C=C(C)C(=O)OCCOP(=O)(O)O,–,7.15% [at 95 µM]
NC1=NCC2c3ccccc3Cc3ccccc3N12 (configuration not stated),26.6 µM (active),–
OCc1ccccc1O,–,14.1%
CC1(O)CSC(C)(O)CS1 (configuration not stated),61.1 µM (active),–
CN1[C@@H]2CC[C@H]1CC(OC(=O)c1c[nH]c3ccccc13)C2 (some centres not stated),–,0.0616%
CCCCCCCCCCCCCCCCOP(=O)([O-])OCC[N+](C)(C)C,–,5.51%
Cc1c[nH]c(=S)[nH]c1=O,–,-2.32%
CC(C)=CCC[C@](C)(O)[C@@H]1CC=C(C)CC1,–,-0.523%

# From PubChem BioAssay (Tox21)
